From PubChem BioAssay (NCATS) come the findings set out here.

Unmarked numbers belong to inactive results. Records with an inconclusive call do not appear. Activity calls are given as the source filed them. Unless noted, the call rests on the fitted dose curve.

Chain of Cytochrome P450 2C19 (Homo sapiens) (P33261 whole entry, looked up): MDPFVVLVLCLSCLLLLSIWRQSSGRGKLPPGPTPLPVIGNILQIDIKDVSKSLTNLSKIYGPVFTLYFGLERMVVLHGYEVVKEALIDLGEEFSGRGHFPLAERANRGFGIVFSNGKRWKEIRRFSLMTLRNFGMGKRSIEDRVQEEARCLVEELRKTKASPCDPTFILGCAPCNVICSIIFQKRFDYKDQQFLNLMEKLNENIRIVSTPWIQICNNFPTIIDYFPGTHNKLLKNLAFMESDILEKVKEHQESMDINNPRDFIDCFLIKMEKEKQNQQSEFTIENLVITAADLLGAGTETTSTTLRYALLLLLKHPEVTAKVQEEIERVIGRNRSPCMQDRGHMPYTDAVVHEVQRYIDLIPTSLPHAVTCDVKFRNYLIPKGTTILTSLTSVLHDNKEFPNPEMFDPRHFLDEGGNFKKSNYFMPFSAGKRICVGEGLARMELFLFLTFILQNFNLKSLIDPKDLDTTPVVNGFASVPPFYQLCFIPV
Chain of 3',5'-cyclic-AMP phosphodiesterase 4B (Homo sapiens) (Q07343 whole entry, looked up): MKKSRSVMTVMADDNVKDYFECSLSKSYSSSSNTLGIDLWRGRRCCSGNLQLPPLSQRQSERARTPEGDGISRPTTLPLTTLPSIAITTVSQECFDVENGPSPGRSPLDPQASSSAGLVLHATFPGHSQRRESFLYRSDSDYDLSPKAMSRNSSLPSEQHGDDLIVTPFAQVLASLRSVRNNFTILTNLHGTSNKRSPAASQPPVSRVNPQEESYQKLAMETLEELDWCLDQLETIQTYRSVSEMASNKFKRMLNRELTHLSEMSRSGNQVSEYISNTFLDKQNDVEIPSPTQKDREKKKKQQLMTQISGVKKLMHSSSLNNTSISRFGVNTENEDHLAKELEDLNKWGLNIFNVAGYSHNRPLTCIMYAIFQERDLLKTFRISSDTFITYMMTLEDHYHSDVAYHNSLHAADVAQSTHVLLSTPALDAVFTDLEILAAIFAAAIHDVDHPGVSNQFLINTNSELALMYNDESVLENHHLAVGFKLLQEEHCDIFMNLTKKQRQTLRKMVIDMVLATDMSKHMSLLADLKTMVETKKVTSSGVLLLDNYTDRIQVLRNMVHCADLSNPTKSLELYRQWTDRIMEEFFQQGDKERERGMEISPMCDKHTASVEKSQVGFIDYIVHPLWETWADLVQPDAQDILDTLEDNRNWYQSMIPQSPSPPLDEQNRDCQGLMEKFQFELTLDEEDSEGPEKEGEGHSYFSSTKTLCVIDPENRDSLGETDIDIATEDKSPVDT
Chain of Cytochrome P450 2C9 (Homo sapiens) (P11712 whole entry, looked up): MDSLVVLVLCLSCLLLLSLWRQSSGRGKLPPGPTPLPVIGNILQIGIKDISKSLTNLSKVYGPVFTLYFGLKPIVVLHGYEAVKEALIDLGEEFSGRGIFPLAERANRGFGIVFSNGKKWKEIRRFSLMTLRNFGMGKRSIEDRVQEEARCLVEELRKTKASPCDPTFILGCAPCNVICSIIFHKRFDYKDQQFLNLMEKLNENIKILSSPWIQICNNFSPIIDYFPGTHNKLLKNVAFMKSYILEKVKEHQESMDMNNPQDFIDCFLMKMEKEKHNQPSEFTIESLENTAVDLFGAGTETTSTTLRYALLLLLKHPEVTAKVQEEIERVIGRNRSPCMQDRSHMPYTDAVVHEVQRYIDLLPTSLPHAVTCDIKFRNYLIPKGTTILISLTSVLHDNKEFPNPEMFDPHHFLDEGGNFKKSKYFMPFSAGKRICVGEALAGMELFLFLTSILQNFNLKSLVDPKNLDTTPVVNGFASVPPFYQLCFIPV

The target in one test is 3',5'-cyclic-AMP phosphodiesterase 4B (Homo sapiens) (UniProt Q07343). Nature of the test: qHTS Assay for Inhibitors of PDE-IV (AID 607; active means well fitted activation curve with a large enough effect in the main read-out, with a control signal flat, not every such curve was filed as active; further: % of control where 0% means no effect). Particulars: HEK293 ACTOne CNG channel cells, membrane potential fluorescence; series mostly up to 22.9 µM. The procedure, abridged:
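Live HEK293 cells with a modified cyclic nucleotide-gated (CNG) channel report intracellular cAMP via membrane-potential dye fluorescence (ex 535/em 590 nm). Endogenous PDE-IV was targeted. Compounds were tested at up to 22.9 uM final; RO 20-1724 100 uM served as control.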
(In general: qHTS replaces the single test concentration by a dilution series.)
Turning to `CN(C)c1ncnc2ccc(-c3cccnc3)cc12`, the Potency entry was “inactive”.

Regarding `Cc1noc(C)c1-c1ccc2ncnc(N(C)C)c2c1`, the Potency result was “inactive”.

For the compound `Cn1c(=O)c(-c2ccc(Cl)cc2)nc2cnc(Nc3ccccc3)nc21`, the Potency entry is “inactive”.

`CN1CCN(c2ncc3nc(-c4ccc(Cl)cc4)c(=O)n(Cc4cccs4)c3n2)CC1`: the Potency entry is “inactive”.

For `COCCNc1nc(-c2ccccc2OC)nc2ccccc12`, the Potency entry is “inactive”.

Consider `CN(Cc1ccco1)c1ncncc1-c1cccc(C#N)c1`, for which the Potency entry was “inactive”.

For the compound `Cc1nc2cnc(N3CCN(C)CC3)nc2n(CCC#N)c1=O`, the Potency result was “inactive”.

For a further test, the target named is Cytochrome P450 2C9 (Homo sapiens) (UniProt P11712). Nature of the test: qHTS Assay for Inhibitors and Substrates of Cytochrome P450 2C9 (AID 883; active means well fitted curve in the direction sought with a large enough effect; an effect the other way counts as inactive or inconclusive; further: on the % scale 0 is the no-effect control and ±100 the full control effect; nearly all actives have a fitted effect of over 60% in size). The settings on record: recombinant CYP2C9, luciferin-H luminescence, 60 min; series mostly up to 57.1 µM. The procedure, abridged:
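Human CYP2C9 (10nM) hydroxylated Luciferin-H (100uM, at its KM) to luciferin in 25mM KPO4. Compound was preincubated 10 min at 37C, then NADPH regeneration started a 60 min reaction at 37C. Luminescence was read after detection reagent, normalized to 57uM sulphaphenazole.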
For `CN(C)c1ccc(-c2cc(Nc3ccc(F)cc3)ncn2)cc1`, the activity change, negative = inhibition was 8.7% [at 2.29 µM].

Consider `c1ccc(Nc2cc(-c3ccoc3)ncn2)cc1`, for which the activity change, negative = inhibition was -13.3% [at 2.29 µM].

As for `CCNc1ncc2ncc(=O)n(C3CC3)c2n1`, the Potency entry was “inactive”.

`COc1ccc(-n2c(=O)c(-c3cccs3)nc3cnc(N(C)C)nc32)cc1`: the Potency entry is “inactive”.

In the next test the target is Cytochrome P450 3A4 (Homo sapiens) (UniProt P08684). The test can be described thus: qHTS Assay for Inhibitors and Substrates of Cytochrome P450 3A4 (AID 884; active means well fitted curve in the direction sought with a large enough effect; an effect the other way counts as inactive or inconclusive; further: nearly all actives have a fitted effect of over 50% in size; further: potency means the concentration at half of the fitted maximal effect; on activity change, negative = inhibition: on the % scale 0 is the no-effect control and ±100 the full control effect). The settings on record: recombinant CYP3A4, Luciferin-PPXE luminescence; series mostly up to 57.1 µM. In a few lines: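 20 nM human CYP3A4 with 25 uM Luciferin-PPXE (at KM) in 200 mM KPO4, preincubated 10 min with compound; NADPH regeneration started a 60 min RT reaction. Luciferin detected by luminescence, normalized to 57 uM ketoconazole as full inhibition.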
Chain of Cytochrome P450 3A4 (Homo sapiens) (P08684 whole entry, looked up): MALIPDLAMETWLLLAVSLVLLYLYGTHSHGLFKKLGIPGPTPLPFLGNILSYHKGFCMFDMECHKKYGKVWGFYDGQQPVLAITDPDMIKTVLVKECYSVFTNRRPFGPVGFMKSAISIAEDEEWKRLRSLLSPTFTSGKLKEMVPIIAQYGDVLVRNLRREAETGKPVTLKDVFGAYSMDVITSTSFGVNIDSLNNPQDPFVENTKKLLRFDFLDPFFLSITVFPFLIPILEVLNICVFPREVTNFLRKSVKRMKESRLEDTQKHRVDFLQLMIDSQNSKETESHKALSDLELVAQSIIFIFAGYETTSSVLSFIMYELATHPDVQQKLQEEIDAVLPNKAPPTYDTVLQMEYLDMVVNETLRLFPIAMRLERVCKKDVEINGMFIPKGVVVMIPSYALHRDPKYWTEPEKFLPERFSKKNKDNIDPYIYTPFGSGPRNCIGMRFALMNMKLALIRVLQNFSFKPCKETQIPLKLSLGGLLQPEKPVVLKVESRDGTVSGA
As to `CCNc1ncc2nc(-c3cn(C)c4ccccc34)c(=O)n(Cc3cccc(OC)c3)c2n1`, the Potency is 3.98 µM (active).

Take `c1ccc(Nc2cc(-c3ccoc3)ncn2)cc1`: the Potency result is “inactive”.

As for `FC(F)(F)c1ccccc1-c1cc(NCc2ccccc2)ncn1`, the Potency result is “inactive”.

For the compound `Cc1ccccc1-c1cc(N(C)C)ncn1`, the Potency result was “inactive”.

On to `O=c1c(-c2ccc(F)cc2)nc2cnc(N3CCNCC3)nc2n1Cc1ccc(F)cc1`, for which the Potency was 7.94 µM (active).

Take `CN1CCN(c2ncc3nc(-c4ccc(Cl)cc4)c(=O)n(Cc4cccs4)c3n2)CC1`: the Potency entry is “inactive”.

With `CN(Cc1ccco1)c1ncncc1-c1cccc(C#N)c1`, the Potency is 7.94 µM (active).

A further test has the same target. The test can be described thus: qHTS Assay for Activators of Cytochrome P450 3A4 (AID 885; active means well fitted curve in the direction sought with a large enough effect; an effect the other way counts as inactive or inconclusive; further: nearly all actives have a fitted effect of over 65% in size; further: potency means the concentration at half of the fitted maximal effect). Particulars: recombinant CYP3A4, Luciferin-PPXE luminescence, 60 min; series mostly up to 57.1 µM. The procedure, abridged:
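Quantitative HTS format: compounds preincubated with 20nM human CYP3A4 and Luciferin-PPXE substrate at KM, reaction started by NADPH regeneration, stopped after 60 min, luciferase luminescence read 20 min later.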
Regarding `CN(C)Cc1ccccc1-c1nc(NCc2cccs2)c2ccccc2n1`, the Potency result is “inactive”.

As to `CN(C)c1ccc(-c2cc(Nc3ccc(F)cc3)ncn2)cc1`, the Potency entry was “inactive”.

Consider `COc1ncc2nc(C)c(=O)n(C3CC3)c2n1`, for which the Potency entry is “inactive”.

For the compound `CN(C)Cc1ccccc1-c1cc(N(C)Cc2ccco2)ncn1`, the Potency result was “inactive”.

As for `CN(Cc1ccco1)c1ncncc1-c1ccccc1Cl`, the Potency entry was “inactive”.

For `CN1CCN(c2ncc3nc(-c4cc(F)cc(F)c4)c(=O)n(C4CC4)c3n2)CC1`, the Potency result is “inactive”.

Turning to `COCCn1c(=O)c(C)nc2cnc(Oc3ccc(OC)cc3)nc21`, the Potency result was “inactive”.

For the compound `CN(Cc1ccco1)c1ncncc1-c1ccoc1`, the Potency entry is “inactive”.

Take `CCNc1ncc2nc(-c3cn(C)c4ccccc34)c(=O)n(Cc3cccc(OC)c3)c2n1`: the Potency entry was “inactive”.

`FC(F)(F)c1ccccc1-c1cc(NCc2ccccc2)ncn1`: the Potency was 10 µM (active).

As to `O=c1cnc2cnc(N3CCOCC3)nc2n1CCc1ccccc1`, the Potency entry is “inactive”.

Regarding `Cc1ccccc1-c1cc(N(C)C)ncn1`, the Potency is 15.8 µM (active).

Turning to `O=c1c(-c2ccc(F)cc2)nc2cnc(N3CCNCC3)nc2n1Cc1ccc(F)cc1`, the Potency entry was “inactive”.

With `Fc1ccc(Nc2ncncc2-c2ccccc2C(F)(F)F)cc1`, the Potency result is “inactive”.

Consider `CN(C)c1ncnc2ccc(-c3cccnc3)cc12`, for which the Potency entry is “inactive”.

As to `COCCNc1nc(-c2ccccc2OC)nc2ccccc12`, the Potency entry was “inactive”.

On to `CN(Cc1ccco1)c1ncncc1-c1cccc(C#N)c1`, for which the Potency entry is “inactive”.

The target in a further test is Cytochrome P450 2C19 (Homo sapiens) (UniProt P33261). The test can be described thus: qHTS Assay for Inhibitors and Substrates of Cytochrome P450 2C19 (AID 899; active means well fitted curve in the direction sought with a large enough effect; an effect the other way counts as inactive or inconclusive; further: nearly all actives have a fitted effect of over 60% in size; further: potency means the concentration at half of the fitted maximal effect). Particulars: recombinant CYP2C19, luciferin-H EGE luminescence; series mostly up to 57.1 µM. The procedure, abridged:
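Human CYP2C19 (5nM) with Luciferin-H EGE at 10uM (its KM) in 50mM KPO4 was preincubated with compound for 10 min at 37C. NADPH regeneration started a 60 min 37C reaction. Luciferin was read by luminescence, normalized to 57uM ketoconazole.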
For the compound `CN(C)c1ccc(-c2cc(Nc3ccc(F)cc3)ncn2)cc1`, the Potency was 2 µM (active).

On to `CN(Cc1ccco1)c1ncncc1-c1ccccc1Cl`, for which the Potency was 0.794 µM (active).

`c1ccc(Nc2cc(-c3ccoc3)ncn2)cc1`: the Potency is 7.94 µM (active).

On to `COc1ccc(-n2c(=O)c(-c3cccs3)nc3cnc(N(C)C)nc32)cc1`, for which the Potency result was “inactive”.

Regarding `Fc1ccc(Nc2ncncc2-c2ccccc2C(F)(F)F)cc1`, the Potency was 7.94 µM (active).

Tested on in a further test: not listed separately
The test can be described thus: qHTS Assay for Identification of Small Molecule Agonists for Hypoxia Response Element Signaling Pathway (AID 914; active means well fitted activation curve with a large enough effect in the signal ratio, with a control signal flat, not every such curve was filed as active; the % refers to the signal ratio; further: potency means the concentration at half of the fitted maximal effect; on activation: % of control where 0% means no effect). The settings on record: ME-180 (cervical carcinoma) HRE-bla reporter, beta-lactamase ratio, CoCl2, 17 h; activation: active compounds read high. In a few lines: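 A beta-lactamase reporter under hypoxia response element control in ME-180 cells served as the system. Compound titrations plus EC50 CoCl2 ran 17 h at 37 degrees Celsius; AC50 values were fitted from %Activity.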
In the case of `CN(C)c1ncc2nc(-c3ccccc3)c(=O)n(-c3ccccc3)c2n1`, the Potency is 0.631 µM (active).

On to `CCNc1ncc2nc(-c3cn(C)c4ccccc34)c(=O)n(Cc3cccc(OC)c3)c2n1`, for which the Potency is 1.58 µM (active).

In the case of `c1ccc(Nc2cc(-c3ccoc3)ncn2)cc1`, the activation is -8.49%.

On to `Cn1c(=O)c(-c2cc(F)cc(F)c2)nc2cnc(N3CCOCC3)nc21`, for which the activation is -3.42%.

Tested on in the next test: not listed separately
Nature of the test: qHTS Assay for Lipid Storage Modulators (AID 1519). Further: on the % scale 0 is the no-effect control and ±100 the full control effect. Particulars: Drosophila S3 cells, BODIPY lipid droplet/cell ratio, laser cytometry; at 57.5 µM (top of the series); cells loaded with oleic acid. The procedure, abridged:
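Cells seeded at 5,000 per well were treated with compounds over a concentration series and loaded with oleic acid (400 uM, as added). Lipid droplet fluorescence (488 nm excitation, 500-530 nm channel) was read by laser-scanning cytometry and normalized to 20 uM Triacsin C.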
For `Cc1nc2cnc(N3CCOCC3)nc2n(C[C@H]2CCCO2)c1=O`, the activity change, negative = inhibition was 3.62%.

Take `CN(C)Cc1ccccc1-c1nc(NCc2cccs2)c2ccccc2n1`: the activity change, negative = inhibition is -0.128%.

As for `CN(C)c1ncc2nc(-c3ccccc3)c(=O)n(-c3ccccc3)c2n1`, the activity change, negative = inhibition was -3.18%.

In the case of `N#Cc1cccc(-c2nc3cnc(N4CCOCC4)nc3n(C[C@H]3CCCO3)c2=O)c1`, the activity change, negative = inhibition was 4.04%.

On to `COc1ccc(-c2nc3cnc(Nc4cccc(OC)c4)nc3n(C3CC3)c2=O)cc1`, for which the activity change, negative = inhibition was 0.287%.

Take `CN(C)c1ncc2nc(-c3cn(C)c4ccccc34)c(=O)n(C[C@H]3CCCO3)c2n1`: the activity change, negative = inhibition was 6.78%.

With `CN(C)c1ncc2nc(-c3ccc(F)cc3)c(=O)n(C[C@H]3CCCO3)c2n1`, the activity change, negative = inhibition was -2.2%.

With `CN(C)c1ccc(-c2cc(Nc3ccc(F)cc3)ncn2)cc1`, the activity change, negative = inhibition was 8.67%.

In the case of `COc1ncc2nc(C)c(=O)n(C3CC3)c2n1`, the activity change, negative = inhibition is 4.19%.

`CN(C)Cc1ccccc1-c1cc(N(C)Cc2ccco2)ncn1`: the activity change, negative = inhibition is 5.32%.

Take `CN(Cc1ccco1)c1ncncc1-c1ccccc1Cl`: the activity change, negative = inhibition is 7.31%.

As to `CN1CCN(c2ncc3ncc(=O)n(C[C@H]4CCCO4)c3n2)CC1`, the activity change, negative = inhibition was 6.86%.

As for `CN1CCN(c2ncc3nc(-c4cc(F)cc(F)c4)c(=O)n(C4CC4)c3n2)CC1`, the activity change, negative = inhibition was 1.65%.

Turning to `COCCn1c(=O)c(C)nc2cnc(Oc3ccc(OC)cc3)nc21`, the activity change, negative = inhibition was 1.21%.

As for `CN(Cc1ccco1)c1ncncc1-c1ccoc1`, the activity change, negative = inhibition was 6.13%.

Turning to `CCNc1ncc2nc(-c3cn(C)c4ccccc34)c(=O)n(Cc3cccc(OC)c3)c2n1`, the activity change, negative = inhibition is 2.75%.

As to `c1ccc(Nc2cc(-c3ccoc3)ncn2)cc1`, the activity change, negative = inhibition is 8.08%.

On to `Cn1c(=O)c(-c2cccs2)nc2cnc(OCc3ccccc3)nc21`, for which the activity change, negative = inhibition is 6.88%.

As for `FC(F)(F)c1ccccc1-c1cc(NCc2ccccc2)ncn1`, the activity change, negative = inhibition is 5.85%.

As for `Cc1nc2cnc(N(C)C)nc2n(C[C@H]2CCCO2)c1=O`, the activity change, negative = inhibition was 2.86%.

Consider `O=c1c(CCc2ccccc2)nc2cnc(N3CCOCC3)nc2n1Cc1cccs1`, for which the activity change, negative = inhibition is 8.99%.

As for `Cn1c(=O)c(-c2cc(F)cc(F)c2)nc2cnc(N3CCOCC3)nc21`, the activity change, negative = inhibition is 4.75%.

Regarding `O=c1cnc2cnc(N3CCOCC3)nc2n1CCc1ccccc1`, the activity change, negative = inhibition is 3.67%.

Take `Cc1ccccc1-c1cc(N(C)C)ncn1`: the activity change, negative = inhibition is 6.31%.

In the case of `CCNc1ncc2ncc(=O)n(C3CC3)c2n1`, the activity change, negative = inhibition is 3.55%.

Consider `COCCn1c(=O)c(-c2cc(F)cc(F)c2)nc2cnc(N3CCOCC3)nc21`, for which the activity change, negative = inhibition is 6.45%.

With `O=c1c(-c2ccc(F)cc2)nc2cnc(N3CCNCC3)nc2n1Cc1ccc(F)cc1`, the activity change, negative = inhibition is 2.38%.

Consider `COc1ncc2nc(-c3ccc(F)cc3)c(=O)n(C3CC3)c2n1`, for which the activity change, negative = inhibition is 4.43%.

With `COc1ccc(-n2c(=O)c(-c3cccs3)nc3cnc(N(C)C)nc32)cc1`, the activity change, negative = inhibition was 7.83%.

In the case of `Fc1ccc(Nc2ncncc2-c2ccccc2C(F)(F)F)cc1`, the activity change, negative = inhibition is 3.62%.

`CN(C)c1ncnc2ccc(-c3cccnc3)cc12`: the activity change, negative = inhibition was 3.37%.

`Cc1noc(C)c1-c1ccc2ncnc(N(C)C)c2c1`: the activity change, negative = inhibition was 3.59%.

As to `Cn1c(=O)c(-c2ccc(Cl)cc2)nc2cnc(Nc3ccccc3)nc21`, the activity change, negative = inhibition is -14.5%.

As for `CN1CCN(c2ncc3nc(-c4ccc(Cl)cc4)c(=O)n(Cc4cccs4)c3n2)CC1`, the activity change, negative = inhibition was 0.387%.

Regarding `CN1CCN(c2cc(-c3ccoc3)ncn2)CC1`, the activity change, negative = inhibition was 6.62%.

On to `COCCNc1nc(-c2ccccc2OC)nc2ccccc12`, for which the activity change, negative = inhibition was 6.78%.

For `CN(Cc1ccco1)c1ncncc1-c1cccc(C#N)c1`, the activity change, negative = inhibition was 5.47%.

As to `Cc1nc2cnc(N3CCN(C)CC3)nc2n(CCC#N)c1=O`, the activity change, negative = inhibition is 4.33%.

For `COc1ccc(Oc2ncc3nc(C)c(=O)n(Cc4cccc(OC)c4)c3n2)cc1`, the activity change, negative = inhibition is 4.03%.

With `COCCn1c(=O)c(-c2ccc(Cl)cc2)nc2cnc(Oc3cccc(Cl)c3)nc21`, the activity change, negative = inhibition is 4.42%.
